From PubChem
ALDH1A1 inh = qHTS Assay for Inhibitors of Aldehyde Dehydrogenase 1 (ALDH1A1); Aldehyde dehydrogenase 1A1 (Homo sapiens), P00352; Purified ALDH1A1, NADH fluorescence, propionaldehyde substrate; Potency, µM (titrated, usually from 75.3 µM), most hits filed as inhibitors; 220,000 tested, 7.3% active; active = well fitted inhibition curve with a large enough effect, not every such curve was filed as active; inconclusive = small, poorly fitted or top-dose-only effect, or another doubt; inactive = no such curve, though single readings can be large or run the other way
PLK1 PBD inh = qHTS for Inhibitors of PLK1-PDB (polo-like kinase 1 - polo-box domain): Primary Screen; 360,000 tested, 2.8% active; Plk1 PBD binding of FITC phosphopeptide, fluorescence polarization; Potency, µM, actives largely listed as inhibitors; note: series mostly up to about 57 µM; nearly all actives have a fitted effect of over 65% in size
Target sequence (P53350 whole entry, looked up, the tested form may be a part): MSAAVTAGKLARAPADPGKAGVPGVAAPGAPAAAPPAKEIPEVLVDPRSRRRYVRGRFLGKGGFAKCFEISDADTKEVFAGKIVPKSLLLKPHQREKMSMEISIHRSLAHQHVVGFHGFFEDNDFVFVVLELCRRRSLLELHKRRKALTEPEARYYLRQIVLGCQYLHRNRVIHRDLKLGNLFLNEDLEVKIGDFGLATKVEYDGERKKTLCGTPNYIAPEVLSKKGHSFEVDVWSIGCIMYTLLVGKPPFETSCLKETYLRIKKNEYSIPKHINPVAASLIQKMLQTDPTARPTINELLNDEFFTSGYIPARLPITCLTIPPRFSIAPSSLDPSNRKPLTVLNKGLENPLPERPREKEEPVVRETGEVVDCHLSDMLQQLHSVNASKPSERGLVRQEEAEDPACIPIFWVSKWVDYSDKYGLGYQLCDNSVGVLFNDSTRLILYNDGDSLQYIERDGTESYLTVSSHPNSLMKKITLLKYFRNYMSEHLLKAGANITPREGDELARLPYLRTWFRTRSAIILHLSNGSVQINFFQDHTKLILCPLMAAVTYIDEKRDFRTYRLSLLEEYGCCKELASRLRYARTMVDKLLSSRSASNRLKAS
Sfp PPTase inh = qHTS Assay for Inhibitors of Bacillus subtilis Sfp phosphopantetheinyl transferase (PPTase) | 4'-phosphopantetheinyl transferase ffp (Bacillus subtilis), Q9F4F7 | Biochemical Sfp PPTase activity, qHTS | Potency, µM, most hits filed as inhibitors | 310,000 tested, 3.5% active | AID 1490, 2009;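 note: the enzyme is Sfp with the accession as filed and its product quenches rhodamine fluorescence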
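Buffer: 50 mM Hepes-Na pH 7.6, 10 mM MgCl2, 0.01% Nonidet P-40, 0.01% BSA. Enzyme 15 nM, pre-exposed to compound 15 min; substrates then added and fluorescence change tracked over 30 min.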
RORg inh = qHTS for inhibitors of ROR gamma transcriptional activity | Nuclear receptor ROR-gamma (Mus musculus), P51450 | Drosophila S2 Gal4-RORgamma UAS-luciferase reporter, 20 h | Potency, µM (doses to about 53.6 µM), actives largely listed as inhibitors | 310,000 tested, 5.4% active; note: nearly all actives have a fitted effect of over 60% in size
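Compounds are pin-transferred onto Drosophila Schneider cells expressing a copper-inducible Gal4–ROR gamma transactivation domain fusion. After 1 hr, copper sulfate is added to 700 uM final; luciferase is read 20 hr later.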
VP16 counter = VP16 counterscreen qHTS for inhibitors of ROR gamma transcriptional activity; Drosophila S2 Gal4-VP16 UAS-luciferase, luminescence, 20 h; Potency, µM (doses to about 53.6 µM), most hits filed as inhibitors; 310,000 tested, 3.5% active; AID 2546, 2010;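 note: Gal4-VP16 expression switched on by copper sulfate through the metallothionein promoter; nearly all actives have a fitted effect of over 50% in size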
Each line names hits and unclear results; the compound was inactive in the other large screens. Only some compounds are listed: those with a hit (about 12% of all), similar ones and a draw of the others. Unless noted, calls come from the whole dose curve; as a rule, active = well fitted curve in the direction sought with a large enough effect; inconclusive = small, poorly fitted or top-dose-only effect, or another doubt; inactive = no such curve, though single readings can be large; an effect the other way counts as inactive or inconclusive.

CC1CCN(c2ccc(-c3cccs3)nn2)CC1	RORg inh 2µM, VP16 counter 2µM (no result: ALDH1A1 inh)
COC(=O)/C=C1\C(=O)N(c2nc3ccc(OC)cc3s2)C(=S)N1c1ccc(F)cc1	RORg inh inconclusive (no result: PLK1 PBD inh)
COCc1cc(C)nc(SCC(=O)c2ccc(O)c(O)c2)c1C#N	Sfp PPTase inh 56.2µM
CCn1cc(C(=O)NCc2ccc(C)o2)c2cc(OC)c(OC)cc2c1=O	ALDH1A1 inh inconclusive, Sfp PPTase inh 35µM
CCCn1c(NC(=O)c2cccc(C)c2C)nc2ccccc21	RORg inh 2µM, VP16 counter 2.2µM
CCN(CC)C1=N/C(=C\c2ccco2)C(=O)N1c1ccccc1	ALDH1A1 inh inconclusive, Sfp PPTase inh inconclusive
NC(=S)Nc1cccc2cccnc12	Sfp PPTase inh inconclusive, RORg inh inconclusive
O=C(N/N=C/c1ccccc1F)c1cccc2ccccc12	VP16 counter inconclusive (no result: ALDH1A1 inh)
CO[C@@H]1CN(C)C(=O)c2ccc(NC(=O)c3ccccc3F)cc2OC[C@@H](C)N(CC2CCOCC2)C[C@@H]1C	none (no result: ALDH1A1 inh, Sfp PPTase inh, RORg inh, VP16 counter)
CC1CCN(Cc2c(C(=O)N/N=C/c3cc(Cl)ccc3O)nnn2-c2nonc2N)CC1	RORg inh 3.5µM, VP16 counter 4.5µM (no result: ALDH1A1 inh)
COc1ccc(CNC(=O)CSc2nc(-c3ccccc3)cc(-c3cccs3)c2C#N)cc1	ALDH1A1 inh inconclusive
O=C(Cn1cnc2cc([N+](=O)[O-])ccc2c1=O)NCCc1ccc(F)cc1	ALDH1A1 inh 32µM
O=C(Nc1ccn(Cc2c(F)c(F)c(F)c(F)c2F)n1)c1cccc(Cn2cc([N+](=O)[O-])cn2)c1	Sfp PPTase inh inconclusive
CN(CCO)CCC(=O)NC1(C)CS(=O)(=O)CC1S(=O)(=O)O (configuration not stated)	none (no result: ALDH1A1 inh)
Cc1ccc(NC(=O)Nc2cccc([N+](=O)[O-])c2)cc1F	Sfp PPTase inh 79µM, RORg inh inconclusive, VP16 counter inconclusive
Cn1nnc(NC(=O)c2cccs2)n1	none
CS(=O)(=O)N1CCC2(CCN(c3ccccn3)CC2)CC1	ALDH1A1 inh inconclusive (no result: PLK1 PBD inh)
O=C(/C=C/c1ccco1)Oc1cc(Br)cc(/C=N/NC(=O)c2ccccc2O)c1	RORg inh 3.2µM, VP16 counter 2.8µM
O=C(CSc1nc2ncccc2[nH]1)c1ccc(F)cc1	ALDH1A1 inh inconclusive
CCc1c(O)nc(SC2CC(=O)N(c3ccccc3)C2=O)[nH]c1=O (configuration not stated)	ALDH1A1 inh inconclusive, Sfp PPTase inh inconclusive
Nc1ccccc1C=C1Cc2ccccc2C1=O	none (no result: ALDH1A1 inh, Sfp PPTase inh, RORg inh, VP16 counter)
O=C(NC(=S)Nc1cc([N+](=O)[O-])ccc1O)c1cccnc1	ALDH1A1 inh 10µM, PLK1 PBD inh inconclusive, RORg inh 2µM, VP16 counter 13µM
Cc1ccc(S(=O)(=O)NCCC(=O)Nc2ccc(Cl)c(Cl)c2)cc1C	ALDH1A1 inh inconclusive, RORg inh inconclusive, VP16 counter 11µM
CCC(c1ccccc1)C(CC)c1cc(O)c(O)c(O)c1 (configuration not stated)	PLK1 PBD inh 5.97µM (no result: ALDH1A1 inh, Sfp PPTase inh, RORg inh, VP16 counter)
O=C(Nc1cccnc1)c1ccc2nc(-c3ccccc3)c(-c3ccccc3)nc2c1	ALDH1A1 inh 18µM
CC1CCN(C(=S)Nc2ccc(SC(F)F)cc2)CC1	RORg inh 7.9µM, VP16 counter 11µM
CCOC(=O)c1cc2c(C)n(-c3ccc(C)cc3)c(C)c2ccc1=O	VP16 counter 10µM
C/C(=N\Nc1nc2ccccc2[nH]1)c1cc2ccccc2o1	Sfp PPTase inh inconclusive, RORg inh 4.5µM, VP16 counter 3.5µM
COc1ccc(Nc2cc(C)nc(N3CCOCC3)n2)cc1	none
Cc1cccc(N2C(=O)CC(Sc3nc(C)cc(C)n3)C2=O)c1 (configuration not stated)	ALDH1A1 inh inconclusive
C/C(=N\NC(=O)c1ccccc1-n1cccc1)C1CC1	ALDH1A1 inh 4µM
O=C(NC(=S)NCCO)c1sc2ccccc2c1Cl	ALDH1A1 inh inconclusive, Sfp PPTase inh inconclusive, RORg inh 11µM
NC(=O)COC(=O)c1cccc(S(=O)(=O)N2CCN(c3ccccc3)CC2)c1	ALDH1A1 inh inconclusive
CC(NC(=O)c1ccco1)c1nc(-c2ccccc2Cl)no1 (configuration not stated)	none (no result: ALDH1A1 inh)
CC(=O)Oc1ccc(N(C(C)=O)S(=O)(=O)c2cccs2)c2ccccc12	ALDH1A1 inh 5.01µM, RORg inh 20µM, VP16 counter inconclusive
CC(=O)c1sc2nc(-c3cccs3)ccc2c1N	ALDH1A1 inh inconclusive, Sfp PPTase inh 50.1µM
CSc1ccccc1C(=O)Nc1ncc(C)s1	none
Cc1cc(C(=O)NNC(=O)c2ccc(NC(=O)CC#N)cc2)c(C)o1	none (no result: ALDH1A1 inh, Sfp PPTase inh, RORg inh, VP16 counter)
COc1ccc(NC(=O)CN(C)CC(=O)NC2CCC(C)CC2)cc1 (configuration not stated)	none (no result: ALDH1A1 inh, Sfp PPTase inh, RORg inh, VP16 counter)
CCCCN(C(=O)NC(=O)Nc1nc2ccc(OC)cc2s1)S(C)(=O)=O	ALDH1A1 inh inconclusive, Sfp PPTase inh 56.2µM
C[C@@](O)(/C=C/[C@H]1CC=CC(=O)O1)[C@@H](C[C@@H](O)\C=C/C=C\C=C\CO)OP(=O)(O)O	none (no result: PLK1 PBD inh)
CCN=C1SC(C(=O)Nc2cccc(C)c2)CC(=O)N1CC (configuration not stated)	PLK1 PBD inh inconclusive
COc1cccc(/C=N/Nc2nc3ccccc3n3cnnc23)c1O	ALDH1A1 inh inconclusive, RORg inh inconclusive, VP16 counter inconclusive
